This note sets out measurements from the antibiotic and cytotoxicity screens of Wong et al. (2023).

Molecules are shown by their SMILES. In all, about 39,000 compounds went through this assay and about 1,500 (3.8%) were called active. The full list was thinned out, with actives kept by preference.

The test concerns HSkMC (human skeletal muscle cells). The test can be described thus: cytotoxicity call (relative viability < 0.9). The settings on record: 10 µM.
Regarding `COc1ccc(S(=O)(=O)Nc2ccc3c(c2)C(=O)N([C@H](C)CO)C[C@H](C)[C@H](CN(C)C(=O)c2ccccc2)OCCCC[C@@H](C)O3)cc1`, the cytotoxicity call was “inactive”.

Consider `CC(C)Cn1c(=O)n(C)c(=O)c2[nH]cnc21`, for which the cytotoxicity call is “inactive”.

As to `CN(C)C(=O)c1ccc(-c2cccc(-c3nc(C(=O)NCc4ccccc4)cc4c3[C@@H](CCO)N([S@@](=O)C(C)(C)C)C4)c2)cc1`, the cytotoxicity call was “active”.

For `COC(=O)Cn1c(=N)n(C)c2ccccc21`, the cytotoxicity call is “inactive”.

In the case of `Cc1ccc(S(=O)(=O)NC2=NCN(CCN3CCOCC3)CN2)cc1`, the cytotoxicity call was “inactive”.

With `N#CC(c1ccccc1)(c1ccccc1)c1ccccc1Cl`, the cytotoxicity call was “inactive”.

As to `Cc1ccc(S(=O)(=O)Nc2ccc3c(c2)CC(=O)N([C@H](C)CO)C[C@@H](C)[C@@H](CN(C)S(=O)(=O)c2ccc(F)cc2)O3)cc1`, the cytotoxicity call is “inactive”.

For `C[C@H](CO)N1C[C@H](C)[C@H](CN(C)S(=O)(=O)c2cccc(F)c2)Oc2ncc(C#CC3(O)CCCC3)cc2C1=O`, the cytotoxicity call was “inactive”.

As to `C[C@H](CO)N1C[C@H](C)[C@@H](CN(C)S(=O)(=O)c2ccc(Cl)cc2)OCCCC[C@H](C)Oc2ccc(NS(=O)(=O)c3ccccc3)cc2C1=O`, the cytotoxicity call was “inactive”.

In the case of `CNC[C@H]1OCCCC[C@@H](C)Oc2ccc(NC(=O)c3ccncc3)cc2C(=O)N([C@@H](C)CO)C[C@H]1C`, the cytotoxicity call was “inactive”.

As to `CS(=O)(=O)N1CC[C@]2(COCc3cnc(N4CCOCC4)nc32)C1`, the cytotoxicity call was “inactive”.

For `O=C(/C=C/c1ccc(CNc2ccc([C@H]3O[C@@H](CSc4ccncc4)C[C@H](c4ccccc4)O3)cc2)cc1)NO`, the cytotoxicity call was “active”.

For the molecule `COc1ccc(NC(=O)Nc2ccc3c(c2)C(=O)N([C@@H](C)CO)C[C@H](C)[C@H](CN(C)Cc2ccc(C(F)(F)F)cc2)OCCCC[C@H](C)O3)cc1`, the cytotoxicity call was “inactive”.

Take `COCC(=O)N1C[C@@H](C)[C@@H](OC)CN(C)C(=O)c2ccc(NC(=O)c3ccc(OC)cc3)cc2OC[C@@H]1C`: the cytotoxicity call was “inactive”.

`C[C@@H]1CCCCO[C@H](CN(C)Cc2ccc(Cl)c(Cl)c2)[C@H](C)CN([C@@H](C)CO)C(=O)c2cc(NS(C)(=O)=O)ccc2O1`: the cytotoxicity call is “inactive”.

In the case of `COc1ccccc1-c1cccc(-c2nc(C(=O)Nc3nccs3)cc3c2[C@H](CCO)N(C(=O)CC2CC2)C3)c1`, the cytotoxicity call is “inactive”.

Consider `CO[C@H]1CN(C)C(=O)c2cc(NC(=O)NC3CCCCC3)ccc2OC[C@@H](C)N(CCc2ccccc2)C[C@@H]1C`, for which the cytotoxicity call was “active”.

As for `CCCC(=O)Nc1ccc2c(c1)OC[C@@H](C)N(C(=O)Cc1ccccn1)C[C@@H](C)[C@H](OC)CN(C)C2=O`, the cytotoxicity call was “inactive”.

Regarding `C[C@@H]1CN([C@H](C)CO)C(=O)c2cc(NC(=O)Cn3cnnn3)ccc2O[C@@H]1CN(C)Cc1ccc(Oc2ccccc2)cc1`, the cytotoxicity call is “inactive”.

For `O=C(CCCCCCC(=O)Nc1ccc([C@H]2C[C@H](c3ccccc3)O[C@H](c3cccc(Oc4ccccc4)c3)O2)cc1)NO`, the cytotoxicity call is “inactive”.

On to `COc1ccc(-c2ccccc2)cc1NC(=O)c1ccc2nc(C)c(N(C)C(=O)CCc3ccccc3)n2c1`, for which the cytotoxicity call was “inactive”.

Regarding `C[C@H](CO)N1C[C@H](C)[C@H](CN(C)Cc2ccc(Cl)c(Cl)c2)Oc2ccc(NS(=O)(=O)c3ccc(F)cc3)cc2CC1=O`, the cytotoxicity call is “inactive”.

On to `CNC[C@H]1Oc2ccc(NS(=O)(=O)c3cn(C)cn3)cc2CC(=O)N([C@@H](C)CO)C[C@@H]1C`, for which the cytotoxicity call is “inactive”.

As to `Cc1ccc(S(=O)(=O)Nc2ccc3c(c2)C(=O)N([C@@H](C)CO)C[C@@H](C)[C@H](CN(C)Cc2ccccc2)OCCCC[C@@H](C)O3)cc1`, the cytotoxicity call was “inactive”.

Turning to `COCC(=O)N(C)C[C@H]1Oc2cc(C#C[C@H](C)O)ccc2S(=O)(=O)N([C@@H](C)CO)C[C@@H]1C`, the cytotoxicity call is “inactive”.

Turning to `Cc1noc(C)c1S(=O)(=O)Nc1ccc2c(c1)C(=O)N([C@H](C)CO)C[C@H](C)[C@H](CN(C)C(=O)Nc1ccc3c(c1)OCO3)O2`, the cytotoxicity call was “inactive”.

Consider `C[C@@H]1CN([C@H](C)CO)C(=O)c2c(c3ccccc3n2C)-c2ccccc2CO[C@@H]1CN(C)Cc1ccccc1C(F)(F)F`, for which the cytotoxicity call was “active”.

As to `CCOC(=O)c1c(CN2CCN(CCOCCO)CC2)n(-c2ccccc2)c2cc(Br)c(O)cc12`, the cytotoxicity call is “inactive”.

As for `C/C=C/[C@@H](CCn1cc(CCO[Si](C(C)C)(C(C)C)C(C)C)nn1)[Si](C)(C)c1ccc(OC)cc1`, the cytotoxicity call is “inactive”.

As to `COc1ccccc1S(=O)(=O)N(C)C[C@@H]1Oc2c(NC(=O)Nc3cccc4ccccc34)cccc2C(=O)N([C@@H](C)CO)C[C@H]1C`, the cytotoxicity call was “inactive”.

Consider `Cc1ccc(S[C@]2(C(=O)NCCCN(C)C)CC(=O)N(Cc3ccccc3C(F)(F)F)[C@@H]2c2ccc(CO)cc2I)cc1`, for which the cytotoxicity call was “inactive”.

Take `N=C(N)SCc1csc(N)n1`: the cytotoxicity call is “inactive”.

For the molecule `COc1ccc2c3c(n(c2c1)C)[C@@H](CO)N(C[C@]13CCN(CC1)C(=O)c1ccccc1F)C(=O)Nc1ccccc1F`, the cytotoxicity call is “active”.

With `COc1ccc(S(=O)(=O)N(C)C[C@@H]2Oc3ccc(NC(=O)Nc4ccc(Cl)c(Cl)c4)cc3CC(=O)N([C@@H](C)CO)C[C@@H]2C)cc1Cl`, the cytotoxicity call was “active”.

For `C[C@@H]1CCCCO[C@@H](CN(C)C(=O)Nc2ccccc2)[C@@H](C)CN([C@@H](C)CO)C(=O)c2cc(NC(=O)Nc3cccc4ccccc34)ccc2O1`, the cytotoxicity call is “inactive”.

`C[C@@H]1CN([C@@H](C)CO)C(=O)c2cc(NC(=O)CCN3CCOCC3)ccc2O[C@@H]1CN(C)C(=O)Nc1ccc2c(c1)OCO2`: the cytotoxicity call was “inactive”.

Consider `C[C@@H]1CN([C@H](C)CO)C(=O)c2cc(NC(=O)Nc3ccccc3)ccc2O[C@@H]1CN(C)Cc1ccc(Oc2ccccc2)cc1`, for which the cytotoxicity call was “active”.

In the case of `Cc1ccc(S(=O)(=O)Nc2ccc3c(c2)CC(=O)N([C@H](C)CO)C[C@@H](C)[C@H](CN(C)Cc2ccc(C(F)(F)F)cc2)O3)cc1`, the cytotoxicity call was “inactive”.

Consider `C[C@@H]1CN([C@H](C)CO)C(=O)c2cc(NC(=O)Nc3ccc4c(c3)OCO4)ccc2O[C@H]1CN(C)C(=O)Nc1cccc2ccccc12`, for which the cytotoxicity call was “inactive”.

For `C[C@@H]1CN([C@H](C)CO)C(=O)CCCn2nncc2CO[C@@H]1CN(C)S(=O)(=O)c1ccc(Oc2ccccc2)cc1`, the cytotoxicity call was “inactive”.

Take `C[C@@H]1CN([C@@H](C)CO)C(=O)c2cc(NC(=O)Nc3ccc(C(F)(F)F)cc3)ccc2O[C@@H]1CN(C)C(=O)Nc1ccccc1`: the cytotoxicity call is “active”.

Consider `CC1CCC2(C)C(C=O)=CCCC2C1(C)CC1OC(O)C(=O)C12CO2` (centres undefined), for which the cytotoxicity call is “inactive”.

With `C[C@H](CO)N1C[C@H](C)[C@@H](CN(C)S(=O)(=O)c2ccc(F)cc2)Oc2ccc(NC(=O)Nc3cccc4ccccc34)cc2C1=O`, the cytotoxicity call was “inactive”.

Regarding `COC(=O)c1ccc(C(=O)OC)nc1`, the cytotoxicity call is “active”.

With `O=C(C[C@H]1C=C[C@@H](NC(=O)c2ccncc2)[C@@H](CO)O1)NCc1ccncn1`, the cytotoxicity call is “inactive”.

`O[C@H]1[C@H](O)[C@@H](O)[C@H](O)[C@H](O)[C@H]1O`: the cytotoxicity call was “inactive”.

With `COc1cc(-c2cc(=O)c3c(s2)N(Cc2ccco2)[C@@H](c2ccc(O)c(OC)c2)CC3=O)ccc1O`, the cytotoxicity call was “inactive”.

In the case of `C[C@@H]1CN([C@H](C)CO)C(=O)Cc2cc(NC(=O)CCC(F)(F)F)ccc2O[C@H]1CN(C)Cc1ccc(-c2ccccc2)cc1`, the cytotoxicity call is “inactive”.

Take `COc1ccc(S(=O)(=O)Nc2ccc3c(c2)C(=O)N([C@@H](C)CO)C[C@H](C)[C@@H](CN(C)Cc2ccc(C(F)(F)F)cc2)OCCCC[C@@H](C)O3)cc1`: the cytotoxicity call is “inactive”.

For the molecule `CCN1C(=O)[C@H]2[C@H](O)CS[C@H]2C1=O`, the cytotoxicity call was “inactive”.

As for `C[C@@H]1CCCCO[C@H](CN(C)Cc2ccc3c(c2)OCO3)[C@H](C)CN([C@@H](C)CO)C(=O)c2cc(NC(=O)Nc3ccc4c(c3)OCO4)ccc2O1`, the cytotoxicity call was “active”.

Regarding `C[C@@H]1CN([C@@H](C)CO)S(=O)(=O)c2ccc(C#C[C@@H](C)O)cc2O[C@H]1CN(C)C(=O)C1CCCCC1`, the cytotoxicity call was “inactive”.

As for `C[C@H]1CN([C@@H](C)CO)C(=O)Cc2cc(NC(=O)Nc3ccc(C(F)(F)F)cc3)ccc2O[C@H]1CN(C)C(=O)NC1CCCCC1`, the cytotoxicity call is “inactive”.

On to `C[C@H]1CN([C@@H](C)CO)C(=O)c2cc(NC(=O)C3CCCCC3)ccc2O[C@H]1CN(C)Cc1ccc(C(=O)Nc2ccccc2N)cc1`, for which the cytotoxicity call is “inactive”.

As to `Cc1ccc(S(=O)(=O)N(C)C[C@H]2OCCCC[C@H](C)Oc3ccc(NC(=O)Nc4ccc(F)cc4)cc3C(=O)N([C@@H](C)CO)C[C@@H]2C)cc1`, the cytotoxicity call is “inactive”.

Take `C[C@@H]1CN([C@H](C)CO)C(=O)c2cc(NS(=O)(=O)c3cccs3)ccc2O[C@@H]1CN(C)S(=O)(=O)c1ccc(F)cc1`: the cytotoxicity call was “inactive”.

For `COc1ccccc1C(=O)Nc1ccc2c(c1)C(=O)N(C)[C@H]1CC[C@@H](CC(=O)NCc3ccc(Cl)c(Cl)c3)O[C@@H]1CO2`, the cytotoxicity call was “active”.

With `CC(C)NC(=O)N(C)C[C@H]1Oc2cc(-c3ccccc3F)ccc2S(=O)(=O)N([C@@H](C)CO)C[C@H]1C`, the cytotoxicity call is “inactive”.

As to `C[C@@H]1CCCCO[C@H](CN(C)C(=O)Nc2cccc3ccccc23)[C@@H](C)CN([C@@H](C)CO)C(=O)c2cc(NC(=O)Nc3ccc(C(F)(F)F)cc3)ccc2O1`, the cytotoxicity call is “inactive”.
